# Results: ChEMBL document CHEMBL3988442, “University of Dundee, Small-Polar-MMV Screening Library” (2021)
# Molecular target: T1, Aspartate--tRNA(Asp/Asn) ligase (Mycobacterium tuberculosis (strain ATCC 25618 / H37Rv)) (UniProt P9WFW3); further: in the data most compounds retested in dose-response had high values
# T1 sequence (whole entry): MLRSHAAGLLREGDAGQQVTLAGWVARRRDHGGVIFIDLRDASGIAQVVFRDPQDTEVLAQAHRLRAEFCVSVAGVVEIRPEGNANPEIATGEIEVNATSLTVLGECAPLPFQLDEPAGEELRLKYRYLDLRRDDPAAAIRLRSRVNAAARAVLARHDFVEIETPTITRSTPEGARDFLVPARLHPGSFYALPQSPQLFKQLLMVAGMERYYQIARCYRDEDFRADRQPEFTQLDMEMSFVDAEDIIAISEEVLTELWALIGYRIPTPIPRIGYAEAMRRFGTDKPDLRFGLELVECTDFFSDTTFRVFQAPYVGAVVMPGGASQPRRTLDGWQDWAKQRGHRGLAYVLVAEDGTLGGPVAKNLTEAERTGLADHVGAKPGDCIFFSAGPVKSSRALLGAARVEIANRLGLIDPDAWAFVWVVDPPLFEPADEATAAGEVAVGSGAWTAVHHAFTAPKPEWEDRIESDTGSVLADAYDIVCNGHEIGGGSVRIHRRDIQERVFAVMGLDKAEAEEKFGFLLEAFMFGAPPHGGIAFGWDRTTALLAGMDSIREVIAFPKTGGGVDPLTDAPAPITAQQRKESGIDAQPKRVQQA
# Experiment: Assay for Asp RNA synthetase-1 from Mycobacterium tuberculosis
# Format: functional
# Design: scale not given: direction of the effect not stated beside the values
# Conditions: 30 µM
row,Compound,Percent Effect
1,COCCC(=O)N1C[C@H]2CN(Cc3cccc(C)n3)C(=O)[C@H]2C1,0.774%
2,N#Cc1cc(NC(=O)c2ccsc2)ccc1N1CCC(O)CC1,3.33%
3,O=C(NCc1ccco1)[C@H]1C[C@@H]2CCN(c3ccncn3)C[C@@H]2O1,-4.16%
4,O=C(CCc1nccs1)N1CCN(c2ccc(Br)cn2)CC1,3.92%
5,CC(c1ccc(Cl)cc1)N1CCN(CCNS(C)(=O)=O)CC1 (stereo not given),1.42%
6,Fc1ccc(CN2CCC(c3nccnc3-n3ccnc3)CC2)cc1,-5.52%
7,Cc1noc(C)c1CNc1cc(N2CCCC2CO)ncn1 (stereo not given),-7.32%
8,CC(C)(N)C(=O)N1CCCC1c1cncc(Oc2ccc(F)cc2)n1 (stereo not given),-3.75%
9,O=C(c1ccncc1)N1Cc2ccccc2OC2(CCOCC2)C1,-4.33%
10,O=C(Cc1ccc(F)cc1)N1CCn2cc(Cn3cccn3)nc2C1,5%
11,CC1CCN(S(=O)(=O)c2cccn(CC(=O)N3CCOCC3)c2=O)CC1,-4.3%
12,CC(O)CC(C)(C)CNC(=O)NCc1cccc(-n2cncn2)c1 (stereo not given),-1.59%
13,Cc1cccn2c(=O)cc(OC(=O)c3ccccc3)nc12,-3.21%
14,OC(COCc1ccccc1Cl)CN1CC(n2cccn2)C1 (stereo not given),0.411%
15,Cn1cc2c(n1)C(COCC1CC1)CN(Cc1ccccn1)C2 (stereo not given),-2.25%
16,CCCc1n[nH]c(C2CN(CCCOc3ccccc3)CCO2)n1 (stereo not given),0.946%
17,CCS(=O)(=O)NC(C(=O)NC)c1ccc(F)c(F)c1 (stereo not given),-0.436%
18,CCCn1[nH]cc/c1=N\C(=O)CN1CCc2cnc(CC)nc2C1,5.8%
19,CNC(=O)c1cnc(/C=C/c2cc(OC)cc(OC)c2)s1,5.76%
20,CC(C)c1nc(CN2CCCCC2)cs1,-3.66%

row,Compound,Percent Effect
1,CC(C)(C)C(=O)Cn1nc(-c2ccccc2F)ccc1=O,-2.79%
2,COc1ccc(C[C@H]2CN(C(=O)c3ccncc3)CC[C@@H]2OC)cc1,1.64%
3,O=C(NC[C@]12COC[C@H]1CN(Cc1nccs1)C2)N1CCCC1,1.45%
4,CCN1CCCn2c(nc(CNC(=O)c3ccsc3)cc2=O)C1,7.56%
5,CCN1CCN(S(=O)(=O)c2cc(Cl)c(Cl)cc2C)CC1,-2.76%
6,O=C(C1CCOCC1)N1CCc2ncnc(-c3ccc(F)cc3)c2CC1,-1.43%
7,CN(CC(=O)N1CCC(C(O)c2ccccc2)CC1)c1cnccn1 (stereo not given),-0.321%
8,O=c1[nH][nH]cc1-c1ccnc(NCCN2CCCC2)n1,5.51%
9,CCOc1ccccc1-c1noc(CN2CC(n3cccn3)C2)n1,0.259%
10,Cc1ccsc1CN(CCN(C)C)Cc1ccccn1,-0.167%
11,Cc1cnn(CC2CCCN2Cc2nccn2C)c1 (stereo not given),5.22%
12,Cc1cccc(N2CCN(CCNC(=O)C(C)n3cncn3)CC2)c1 (stereo not given),2.75%
13,CC(C)CC(=O)N1CC[C@@H]2[C@H](CC1)N(S(C)(=O)=O)CCS2(=O)=O,-2.04%
14,COCCn1ccc(NC(=O)Nc2cccnc2)n1,-2.04%
15,Fc1cnc(N2CCOCC3(CCCN(c4nncs4)C3)C2)nc1 (stereo not given),-3.89%
16,O=C(CN(Cc1cccnc1)CC1CCCO1)Nc1ccc(F)cc1 (stereo not given),5.92%
17,CN1CCN(CCCNC(=O)c2cc(Cl)c3c(c2)OCO3)CC1,-5.91%
18,Cc1c(NC(=O)NCC(C)N2CCOCC2)cccc1OC(F)F (stereo not given),-1.79%
19,COc1ccc(CCN2CCc3c(nc(C4CC4)n3C)C2)cc1,4.19%
20,COc1ccc(CN(Cc2cncn2C)CC2CCCO2)c(OC)c1 (stereo not given),7.91%

# Molecular target: Shiga toxin 2 (Escherichia coli O157:H7) (UniProt P09385+P09386)
# Experiment: E. coli 0.157:H7 Shiga Toxin SOP - stx2 screening assay
# Format: functional
# Design: scale not given: direction of the effect not stated beside the values
# Conditions: 30 µM
row,Compound,Percent Effect
1,COCCC(=O)N1C[C@H]2CN(Cc3cccc(C)n3)C(=O)[C@H]2C1,-18.7%
2,N#Cc1cc(NC(=O)c2ccsc2)ccc1N1CCC(O)CC1,-57.5%
3,O=C(NCc1ccco1)[C@H]1C[C@@H]2CCN(c3ccncn3)C[C@@H]2O1,-6.97%
4,O=C(CCc1nccs1)N1CCN(c2ccc(Br)cn2)CC1,23.4%
5,CC(c1ccc(Cl)cc1)N1CCN(CCNS(C)(=O)=O)CC1 (stereo not given),-11.7%
6,Fc1ccc(CN2CCC(c3nccnc3-n3ccnc3)CC2)cc1,-0.684%
7,Cc1noc(C)c1CNc1cc(N2CCCC2CO)ncn1 (stereo not given),-11.6%
8,CC(C)(N)C(=O)N1CCCC1c1cncc(Oc2ccc(F)cc2)n1 (stereo not given),-12.5%
9,O=C(c1ccncc1)N1Cc2ccccc2OC2(CCOCC2)C1,-1.88%
10,O=C(Cc1ccc(F)cc1)N1CCn2cc(Cn3cccn3)nc2C1,5.65%
11,CC1CCN(S(=O)(=O)c2cccn(CC(=O)N3CCOCC3)c2=O)CC1,-33%
12,CC(O)CC(C)(C)CNC(=O)NCc1cccc(-n2cncn2)c1 (stereo not given),7%
13,Cc1cccn2c(=O)cc(OC(=O)c3ccccc3)nc12,-13.3%
14,OC(COCc1ccccc1Cl)CN1CC(n2cccn2)C1 (stereo not given),29.1%
15,Cn1cc2c(n1)C(COCC1CC1)CN(Cc1ccccn1)C2 (stereo not given),9.17%
16,CCCc1n[nH]c(C2CN(CCCOc3ccccc3)CCO2)n1 (stereo not given),5.54%
17,CCS(=O)(=O)NC(C(=O)NC)c1ccc(F)c(F)c1 (stereo not given),10.3%
18,CCCn1[nH]cc/c1=N\C(=O)CN1CCc2cnc(CC)nc2C1,-6.51%
19,CNC(=O)c1cnc(/C=C/c2cc(OC)cc(OC)c2)s1,-89.3%
20,CC(C)c1nc(CN2CCCCC2)cs1,7.17%

row,Compound,Percent Effect
1,CC(C)(C)C(=O)Cn1nc(-c2ccccc2F)ccc1=O,-9.41%
2,COc1ccc(C[C@H]2CN(C(=O)c3ccncc3)CC[C@@H]2OC)cc1,-22.2%
3,O=C(NC[C@]12COC[C@H]1CN(Cc1nccs1)C2)N1CCCC1,-23.5%
4,CCN1CCCn2c(nc(CNC(=O)c3ccsc3)cc2=O)C1,11.3%
5,CCN1CCN(S(=O)(=O)c2cc(Cl)c(Cl)cc2C)CC1,-10.7%
6,O=C(C1CCOCC1)N1CCc2ncnc(-c3ccc(F)cc3)c2CC1,-14%
7,CN(CC(=O)N1CCC(C(O)c2ccccc2)CC1)c1cnccn1 (stereo not given),-9.59%
8,O=c1[nH][nH]cc1-c1ccnc(NCCN2CCCC2)n1,-68.3%
9,CCOc1ccccc1-c1noc(CN2CC(n3cccn3)C2)n1,34.8%
10,Cc1ccsc1CN(CCN(C)C)Cc1ccccn1,1.36%
11,Cc1cnn(CC2CCCN2Cc2nccn2C)c1 (stereo not given),7.58%
12,Cc1cccc(N2CCN(CCNC(=O)C(C)n3cncn3)CC2)c1 (stereo not given),15.6%
13,CC(C)CC(=O)N1CC[C@@H]2[C@H](CC1)N(S(C)(=O)=O)CCS2(=O)=O,-14.8%
14,COCCn1ccc(NC(=O)Nc2cccnc2)n1,-43.4%
15,Fc1cnc(N2CCOCC3(CCCN(c4nncs4)C3)C2)nc1 (stereo not given),6.61%
16,O=C(CN(Cc1cccnc1)CC1CCCO1)Nc1ccc(F)cc1 (stereo not given),-3.06%
17,CN1CCN(CCCNC(=O)c2cc(Cl)c3c(c2)OCO3)CC1,-42.5%
18,Cc1c(NC(=O)NCC(C)N2CCOCC2)cccc1OC(F)F (stereo not given),3.31%
19,COc1ccc(CCN2CCc3c(nc(C4CC4)n3C)C2)cc1,-51.7%
20,COc1ccc(CN(Cc2cncn2C)CC2CCCO2)c(OC)c1 (stereo not given),11.4%
